Compound activity as filed in PubChem.
CSC inhib: blocks cancer stem cells. cancer stem cell-like cells viability, luminescence. inhibition, % at 7.5 µM. 1.1% of 300,000 active. AID 2717; in the data active = inhibition above about 75%; tested in HMLE shEcad cells
IEC-6 tox: kills IEC-6 intestinal cells in KLF5 counter-screen; AID 1825; inhibition, % at 5 µM; IEC-6 cytotoxicity, luminescence viability; 0.78% of 290,000 active; in the data active = inhibition above about 22%;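 also: 0% = plate median of test compound wells and 100% = cytotoxic reference compound wells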
KLF5 inhibitor: inhibitors of KLF5 expression. DLD-1 KLF5 promoter-luciferase reporter, luminescence. inhibition, % at 5 µM. 0.23% of 290,000 active. AID 1700;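 active = inhibition above a per-plate limit of that plate's mean compound inhibition plus 3 SD, cut at about 60% in these data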;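 also: 0% = DMSO wells and 100% = LY294002 at 200 µM; higher means less KLF5 promoter-driven luciferase light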
SKKanGAS inh: SKKanGAS growth inhibition | S. pyogenes SKKanGAS, kanamycin growth, BacTiter-Glo, 6 h | inhibition, % at 7.5 µM | 1.3% of 300,000 active;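 active = mean replicate score, as percent of positive control median, at least 50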;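 also: strain carries kanamycin resistance gene driven by streptokinase promoter and grows in 40 µg/ml kanamycin; loss of luminescence reflects streptokinase promoter inhibition or plain growth inhibition; 0% = median of DMSO wells and 100% = positive control at its reference dose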
aSyn UTR inh: MLPCN primary screen, SNCA 5' untranslated region; 0.82% of 300,000 active; alpha-synuclein 5'UTR reporter, inhibitor activity; AID 1813; inhibition, % (tested at 7.5 µM); in the data active = inhibition above about 60%;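 also: H4 neuroglioblastoma cells stably carrying SNCA 5'UTR luciferase fusion; 0% = DMSO wells and 100% = positive control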
* marks the source's active call; other numbers are inactive results; ? = inconclusive; nt = no result shown. Rows were chosen to be rich in hits. Some 3% of all compounds tested hit in one or more screens of this group.

SMILES | CSC inhib | IEC-6 tox | KLF5 inhibitor | SKKanGAS inh | aSyn UTR inh
Cc1cccc(NC(=O)CNC(=O)CSc2nnc(C(F)(F)F)n2C)c1C | 3 | nt | nt | nt | nt
Cc1ccc(-c2cc3nc(-c4ccc(Br)cc4)cc(N)n3n2)cc1 | 41 | 4 | -4 | 75* | -39
CC(NCc1ccc([N+](=O)[O-])cc1)C1COc2ccccc2O1 (centres undefined) | 4 | 2 | -13 | 5 | -8
COc1cc2c(cc1OC)CN(C(=O)c1cccs1)CC2 | -5 | 3 | -2 | -6 | -4
CN(Cc1ccccc1)S(=O)(=O)c1ccc(C(=O)Nc2nnc(C3CC3)o2)cc1 | 13 | 5 | 11 | 79* | ?
CCCCCCCCOC(=O)/C=C/c1c(C)[nH]c(=O)[nH]c1=O | 3 | 6 | -35 | 64* | 31
CC(CCN1CCC(n2nccc2NC(=O)c2ccccc2Cl)CC1)c1ccccc1 (centres undefined) | 21 | 1 | 12 | -11 | -4
COc1ccc(C2=NN(C(=O)c3cccs3)C(c3ccccc3O)C2)cc1 (centres undefined) | nt | -10 | -19 | 41 | 32
Cc1ccc(CN2CC(C(=O)Nc3nnc(SCc4c(Cl)cccc4Cl)s3)CC2=O)cc1 (centres undefined) | -2 | 0 | 19 | 79* | 5
CCCc1c(C(=O)Nc2ccc(F)cc2F)cnn1-c1ccccc1 | -10 | 8 | -12 | -5 | -1
CC1CC(=O)N(CC(=O)Nc2ccccc2F)c2ccccc2S1(=O)=O (centres undefined) | -4 | -6 | -3 | -5 | 16
Cn1ncc2c(Nc3ccc(Br)cc3)nc(Nc3ccc(Br)cc3)nc21 | 103* | 8 | -7 | 106* | -6
CCCCCCCC/C=C\CCCCCCCC(=O)NCCc1ccc(O)c(O)c1 | 100* | nt | nt | nt | nt
CCC(CC)C1=NN2C(=N)/C(=C\c3cc(C)n(-c4cccc(C)c4)c3C)C(=O)N=C2S1 | 4 | 5 | -2 | 86* | 5
Nc1ccn([C@@H]2O[C@H](CO)[C@@H](O)C2O)c(=O)n1 (some centres undefined) | 52 | 93* | 29 | 3 | 72*
Cc1nnc(N/N=C/c2ccc(Br)cc2)n1N | -8 | -2 | -35 | -1 | -11
CC1CCCCN1Cc1nc2c(c(=O)n(C)c(=O)n2C)n1Cc1c(F)cccc1Cl (centres undefined) | 77* | 3 | -1 | nt | nt
Oc1ccc(CNc2ccccc2F)c2cccnc12 | nt | -4 | 8 | 5 | 87*
NC1=NC(c2ccccc2C(F)(F)F)N(c2ccc(F)c(Cl)c2)C(N)=N1 (centres undefined) | -9 | 5 | -1 | -7 | 6
CC(=O)Oc1ccc(-c2cccc(C(=O)N(C)c3ccc(O)cc3)c2)cc1 | -5 | -6 | -3 | 0 | 19
O=C(Nc1cccc(C(F)(F)F)c1)c1cccnc1 | -2 | 2 | -11 | nt | 14
Cc1cccc(-c2nc(C#N)c(NC3CCCCC3)o2)c1 | 99* | -4 | -99 | 3 | -171
NC(=O)c1sc2nnc(-c3ccccc3)c(-c3ccccc3)c2c1N | -3 | 1 | -37 | -14 | 24
O=C(CCC(=O)Nc1ccc(Br)cc1)N/N=C/c1ccccc1O | 33 | 3 | 49 | 83* | 54
C/C(=N\Nc1ccc(Cl)c(Cl)c1)c1ccc(-n2ccnc2)cc1 | 62 | 8 | -24 | 81* | -52
SMILES | CSC inhib | IEC-6 tox | KLF5 inhibitor | SKKanGAS inh | aSyn UTR inh
Nc1nc2ccc(NC(=O)c3ccco3)cc2s1 | 1 | 1 | -53 | 3 | -116
Clc1ccc(-[n+]2c(-c3cccc(Br)c3)[nH]c3nc4ccccc4nc32)cc1 | -1 | 2 | -22 | 85* | -4
Cc1nc(-n2[nH]c3c(c2=O)CCCC3)[nH]c(=O)c1Cc1ccccc1 | 13 | -5 | -35 | 95* | 90*
O=C(OCc1cc(=O)n2ccsc2n1)c1ccccc1NCCO | -11 | nt | nt | nt | nt
O=C(Nc1nccs1)c1cn(-c2ccccc2)nc1-c1ccccc1 | -3 | 4 | -21 | 22 | -22
COC(=O)c1c(NC(=O)Cc2cccs2)sc2c1CCCC2 | 7 | -1 | -21 | 69* | 3
COc1cccc(-c2cc3nc4c(c(N5CCC6(CC5)OCCO6)n3n2)CCC4)c1 | 17 | -4 | -42 | -9 | 6
O=C(/C=C/c1ccccc1[N+](=O)[O-])c1ccccc1Br | 84* | 6 | -46 | 3 | -79
CCN(CC)c1ccc(/C=N/NC(=O)c2c(Cl)cnn2C)c(O)c1 | -6 | 8 | 35 | 11 | 90*
CCOc1ccccc1-c1nc(CN2CCN(C(=O)c3ccco3)CC2)c(C)o1 | -7 | -9 | -5 | 1 | 21
O=[N+]([O-])c1cc(CN2CCCC2)c2cccnc2c1O | 34 | -9 | -29 | nt | nt
O=C(COC(=O)/C=C/c1ccc(F)cc1)Nc1ccccc1-c1ccccc1 | 0 | 9 | 17 | 12 | -9
O=C(CSc1nncs1)Nc1nnc(-c2ccccc2)o1 | 24 | -6 | -41 | -9 | -6
CC(C)OCCCn1c(SCC(=O)Nc2ccccc2C(F)(F)F)nc2nccnc2c1=O | -10 | -8 | 9 | -4 | 15
Cc1cc(Cl)ccc1OCc1cn2cccnc2n1 | -16 | -5 | -135 | 12 | -124
Cc1ccc(C=C2C(Cl)=C(Cl)C(Cl)=C2Cl)cc1 | 100* | -11 | -12 | 78* | -29
O=C(CNC(=O)c1ccco1)NCc1nc2ccccc2[nH]1 | -5 | 3 | -3 | 51* | -11
Cc1ccc(/C=C/C(=O)NC2CCCCCCC2)o1 | 145* | -2 | -38 | 5 | -2
COc1ccc(C(=O)O)cc1NC(=S)NC(=O)c1ccc(-c2ccc(Cl)cc2)o1 | nt | -5 | -11 | 51* | 15
CCCCC[n+]1ccn(C2=C([O-])c3ccccc3C(=O)/C2=N\S(=O)(=O)c2ccccc2)c1 | -10 | -4 | -15 | 74* | 47
COc1ccc(-c2sc3ccccc3c2/C=C/c2ccc(N)cc2)cc1 | 97* | nt | nt | nt | nt
Cc1ccc(NC2=C/C(=N/S(=O)(=O)c3cccs3)c3ccccc3C2=O)cc1C | 20 | -3 | -19 | 9 | -155
COc1cc(C(=O)N/N=C/c2ccc3c(c2)c2ccccc2n3C)ccc1O | 40 | 13 | -10 | 51* | -117
COc1ccc(NC(=O)CN2C(=O)COc3ccc(C)cc32)cc1 | -19 | 0 | -7 | -4 | 17
COc1ccc(Oc2cccc(Cl)c2CNC(=O)CCCC(=O)O)cc1 | 2 | -3 | 8 | 2 | -11
CCC(CC)c1nnc(NC(=O)c2cc(-c3ccccc3)nc3ccccc23)s1 | 39 | 1 | 4 | 23 | 16
O=C(CCc1nnc(CCCc2ccccc2)o1)NCC(F)(F)F | -5 | -5 | -49 | -9 | -22
